The supplement of paper PMC6555819

Legend:
Assay in all cases: PBM binding z-score (relative to random genomic background probes); higher = stronger binding; sequences stand for … in GC…GCGATTGACAGCGTAGAATGAAGG
[1] = system: FXR:RXRa (NR concentration 270 nM, RXRa partner concentration 90 nM)
How it was run: (§1)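 Random background probes are the reference for binding z-scores. These scores derive from regression-normalized fluorescence on custom Agilent 4×180K protein-binding microarrays incubated 1 h with ligand-free nuclear receptor dimers. Binding was detected with antibodies against each partner (one per run).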

[2] = system: LXRa:RXRa (NR concentration 270 nM, RXRa partner concentration 90 nM)
How it was run: as §1

[3] = system: LXRa homodimer (NR concentration 270 nM)
How it was run: as §1

[4] = system: LXRb:RXRa (NR concentration 270 nM, RXRa partner concentration 90 nM)
How it was run: as §1

[5] = system: LXRb homodimer (NR concentration 270 nM)
How it was run: as §1

[6] = system: PPARa:RXRa (NR concentration 270 nM, RXRa partner concentration 90 nM)
How it was run: as §1

[7] = system: PPARg:RXRa (NR concentration 180 nM, RXRa partner concentration 90 nM)
How it was run: as §1

[8] = system: PPARg:RXRa 270nM:90nM, anti-RXR (NR concentration 270 nM, RXRa partner concentration 90 nM)
How it was run: as §1

[9] = system: PPARg:RXRa 30nM:10nM, anti-RXR (NR concentration 30 nM, RXRa partner concentration 10 nM)
How it was run: as §1

[10] = system: PPARg:RXRa 90nM:30nM, anti-RXR (NR concentration 90 nM, RXRa partner concentration 30 nM)
How it was run: as §1

[11] = system: PPARg:RXRa DBDmut IVT, anti-RXR (DBD mutation: RXRa K156A/R161A, NR concentration 270 nM, RXRa partner concentration 90 nM)
How it was run: as §1

[12] = system: PPARg:RXRa IVT, anti-PPARg (NR concentration 270 nM, RXRa partner concentration 90 nM)
How it was run: as §1

[13] = system: PPARg DBDmut:RXRa IVT, anti-PPARg (DBD mutation: PPARg1 K132A/R137A, NR concentration 270 nM, RXRa partner concentration 90 nM)
How it was run: as §1

[14] = system: PPARg DBDmut IVT, anti-PPARg (DBD mutation: PPARg1 K132A/R137A, NR concentration 270 nM)
How it was run: as §1

[15] = system: PPARg homodimer (NR concentration 180 nM)
How it was run: as §1

[16] = system: PXR:RXRa (NR concentration 270 nM, RXRa partner concentration 90 nM)
How it was run: as §1

[17] = system: PXR homodimer (NR concentration 270 nM)
How it was run: as §1

[18] = system: RARa:RXR (NR concentration 270 nM, RXRa partner concentration 90 nM)
How it was run: as §1

[19] = system: RARa homodimer (NR concentration 270 nM)
How it was run: as §1

[20] = system: RARb:RXRa (NR concentration 270 nM, RXRa partner concentration 90 nM)
How it was run: as §1

Sequence	PBM binding z-score [1]	PBM binding z-score [2]	PBM binding z-score [3]	PBM binding z-score [4]	PBM binding z-score [5]	PBM binding z-score [6]	PBM binding z-score [7]	PBM binding z-score [8]	PBM binding z-score [9]	PBM binding z-score [10]	PBM binding z-score [11]	PBM binding z-score [12]	PBM binding z-score [13]	PBM binding z-score [14]	PBM binding z-score [15]	PBM binding z-score [16]	PBM binding z-score [17]	PBM binding z-score [18]	PBM binding z-score [19]	PBM binding z-score [20]
ATATGTAGGTTAAGGGTAATTCAGGTTGGTTCGC	1.39	2.14	1.04	1.72	0.767	4.6	8.65	7.77	8.77	8.33	7.67	7.16	1.52	1.87	2.15	1.74	1.44	1.63	2.31	1.69
TTACCAAGGTGAGCTGAGGTGGTTGATCCAACTC	-0.284	-0.505	-0.878	-0.761	-1.22	0.275	-0.0433	0.188	-0.313	0.186	0.594	1.48	-0.51	-0.991	-0.428	0.478	-0.709	1.53	-0.848	0.757
GCTTGTAGATCAAGGGTAAGAAAGACTAAGCTAA	-0.663	-0.469	-0.732	-0.394	-0.8	1.24	2.55	4.2	1.91	4.14	1.15	1.03	-0.364	-0.778	0.0991	-0.426	-0.45	-0.346	-0.786	-0.0761
CATACTGGGCCAAAAAGGTCATTGATGCCGATAA	3.78	4.56	3.26	4.16	0.973	4.63	2.82	3.82	1.24	3.11	3.46	3.71	0.731	0.232	2.9	4.68	3.77	5.06	2.12	3.82
TGTCAAAGTTCGAAGGTAACGTAAGTATCCACAC	1.54	1.56	0.166	1.27	-0.175	2.58	4.57	5	2.28	4.19	-0.516	2.26	1.29	0.86	0.387	1.64	0.292	2.13	0.23	2.34
CCGACTGGGGCAAGGTTACCCTAACGCACAGCCA	0.301	0.334	-0.217	0.52	-1.15	1.88	2.75	3.18	0.752	2.75	2.55	3.74	-0.273	-0.891	0.107	0.232	-0.208	0.791	-0.576	1.58
CTCCAAAGGTCGTGCTCAGGTGAGTATACCAAAC	5.95	4.42	0.227	3.67	0.361	5.08	3.62	4.58	1.3	3.35	0.883	1.49	-0.0777	-0.509	2.56	3.53	0.561	4.78	0.196	4.08
TCATATAGGTAAACGCTAGGTGAAAGTCCGATCT	1.11	0.968	0.15	0.833	-0.0724	1.7	1.29	2.43	3.95	3.34	4.49	3.57	1.38	1.29	0.646	0.584	0.4	1.13	0.619	0.474
AGAATGAGGTTATTAAGATCAGGGGATTGCGGTC	1.52	1.31	0.0189	1.18	-0.0318	2.51	1.47	1.87	0.612	1.08	2.94	2.52	0.849	0.535	0.326	1.14	0.713	1.15	0.826	1.34
TCTAGCAGGCCCGAGGGTCACTCAAGAGGTACGG	0.726	0.983	-0.649	1.04	-1.35	1.96	0.501	1.33	1.57	1.42	0.262	-0.284	-0.445	-0.801	0.169	1.35	-0.577	2.07	-0.992	1.94
CGAACTAGGTCAGAACATGACAGTGAAGGATGAT	0.703	0.762	-0.0558	0.426	-0.161	3.07	5.35	4.49	2.05	3.4	6.77	7.31	2.34	1.77	1.17	0.243	-0.286	0.937	0.0136	2.58
GCGAATGGGGCAAAGCAGGTTACCATAAGGTTGG	0.135	0.262	-0.483	0.474	-0.239	1.31	0.647	0.187	-0.478	-0.292	1.67	1.37	-0.887	-1.21	0.664	0.467	-0.414	0.571	-0.509	1.1
CCTTACGGGTCACTGTCAGGTTATAGCATTTGGA	5.05	4.27	0.129	3.23	-0.0879	4.73	3.83	4.04	1.22	2.8	3.32	3.7	0.509	-0.255	3.86	3.99	-0.056	4.71	1.03	3.87
ACTAGCAGGCCAAGGCTCACTCAAGATTAGTCCG	-0.393	-0.377	-0.331	-0.701	-0.95	-0.271	0.588	0.682	-0.134	0.168	1.13	0.144	-0.648	-0.572	-0.478	-0.766	-0.282	-0.478	-0.56	0.257
